In PubChem BioAssay (NCI):
The panel holds about 83,000 compounds, 20% with a hit somewhere; the sample as a whole holds those more often.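 Testing used 96-well plates and a 48-hour single-concentration exposure. Example: -40 means 40% of the starting cells died.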 Unmarked numbers belong to inactive results. The source made the active and inactive calls. Rule for the calls: active = growth percent below 10; inactive = the rest.

Columns and labels:
Assay in all cases: NCI-60 one-dose screen, 48 h (100 = growth as untreated, 0 = no growth, -100 = all killed)
Settings in all cases: 10 µM unless noted
NCI-H23 lung = system: NCI-H23 lung
NCI-H226 lung = system: NCI-H226 lung
NCI-H322M lung = system: NCI-H322M lung
HOP-62 NSCLC = system: HOP-62 NSCLC
NCI-H460 lung = system: NCI-H460 lung
HOP-92 NSCLC = system: HOP-92 NSCLC
NCI-H522 lung = system: NCI-H522 lung
A549/ATCC NSCLC = system: A549/ATCC NSCLC
786-0 renal = system: 786-0 renal
COLO 205 colon = system: COLO 205 colon

SMILES	growth (NCI-H23 lung)	growth (NCI-H226 lung)	growth (NCI-H322M lung)	growth (HOP-62 NSCLC)	growth (NCI-H460 lung)	growth (HOP-92 NSCLC)	growth (NCI-H522 lung)	growth (A549/ATCC NSCLC)	growth (786-0 renal)	growth (COLO 205 colon)
COc1ccc(-c2nn(-c3ccc(NC(=O)Nc4ccc(Cl)c(C(F)(F)F)c4)cc3)cc2-c2ccncc2)cc1Cl	6.3% (active)	1.73% (active)	32.7%	-0.289% (active)	-28.2% (active)	-22% (active)	-2.66% (active)	10.3%	-33.7% (active)	-74.5% (active)
CN(C)C(=O)Nc1nc2cc(Cl)c(Cl)cc2[nH]1	11.4%	30.4%	39.9%	-38.6% (active)	2.78% (active)	75.3%	-58.1% (active)	3.32% (active)	-66.2% (active)	-12.9% (active)
CCOC(=O)NNc1nncc2ccccc12	95.4%	104%	102%	102%	110%	95.1%	103%	104%	99.1%	105%
COc1ccccc1S(=O)(=O)Nc1ccc2c3c(cc(-c4cnn(C5CC5)c4)nc13)C(=O)N2C	67.5%	79.7%	70.7%	50.7%	66.7%	40.7%	64.6%	66.4%	68.2%	39.2%
CC1(C)N=C(N)N=C(N)N1c1ccc(F)c(C(F)(F)F)c1	29.4%	54.1%	51.9%	21.7%	21.6%	45.4%	-8.07% (active)	9.86% (active)	-4.42% (active)	79.8%
COc1ccccc1P(c1ccccc1OC)c1ccccc1OC	250%	105%	87.5%	113%	94.8%	70%	92.4%	82.2%	106%	87.1%
CC12CCC3C(CCC4CC(O)CCC43C)C1C/C(=C/O)C(=O)O2 (stereo unspecified)	98.7%	96.6%	107%	99.1%	110%	99.6%	84.2%	100%	111%	105%
C[C@@H]1CC2C3C[C@H](F)C4=CC(=O)C=C[C@]4(C)[C@@]3(F)[C@@H](O)C[C@]2(C)[C@@]1(O)C(=O)CO (stereo partly specified)	105%	70.5%	94.6%	101%	96.2%	80%	91.9%	68%	109%	99.3%
CC(C)(C)NC(C1=CC(C)(C)c2ccccc2C1=O)c1ccccc1 (stereo unspecified)	9.47% (active)	-68.6% (active)	-1.08% (active)	-13.8% (active)	-49.2% (active)	-50.8% (active)	-81.5% (active)	-9.21% (active)	-94% (active)	-91.5% (active)
CCCCCCCCCCCC(=O)OCCNC(=O)C[n+]1ccccc1	107%	98.7%	99.4%	102%	120%	68.7%	102%	104%	112%	105%
CC(C)CCC[C@@H](C)[C@H]1CC[C@H]2[C@@H]3CC=C4N(c5ccccc5)C(=O)CC[C@]4(C)[C@H]3CC[C@]12C	97.2%	99.2%	98.3%	98.8%	111%	60.2%	94.1%	97.4%	93.9%	97.9%
O=C(Nc1ccc(-n2ccc3c(NC(=O)c4ccccc4)nccc32)cc1)Nc1ccc(Cl)c(Cl)c1	42.4%	68%	-5.58% (active)	-58.1% (active)	-65.4% (active)		-58.6% (active)	-75.8% (active)	-84% (active)	-53.4% (active)
CC(=O)Cc1cccnc1	96.5%	95.4%	102%	108%	105%	102%	96.3%	101%	103%	115%
O=C(/C=C/c1ccco1)c1cccc(Nc2nc(Nc3ccccc3)nc(Nc3ccccc3)n2)c1	57.6%	99.5%	34.6%	86.5%	8.52% (active)	49.1%	78.6%	20.1%	44%	62.3%
CC(C)Cn1cnc2c3ccccc3nc(NCn3nc(-c4cc(Cl)cc(Cl)c4Cl)oc3=S)c21	80.4%	99%	91.6%	66.4%	110%	50.7%	74%	99.9%	75.5%	97.5%
COc1ccc(-c2cnc(-c3ccc(F)cc3)[nH]2)cc1	88.2%	85.4%	213%	46.5%	103%	82.5%	85.9%	-55.7% (active)		111%
FC(F)(F)c1cccc([Si](F)(c2cccc(C(F)(F)F)c2)c2cccc(C(F)(F)F)c2)c1	43.4%	70.3%	91%	90.2%	73.9%	16.1%	53.2%	78.1%	50.5%	102%
O=C(Nc1ccc(-n2cc(-c3ccncc3)c(-c3ccc(O)c(Cl)c3)n2)cc1)c1ccc(Cl)c(C(F)(F)F)c1	29.9%	79.6%	54.6%	33.6%	8.06% (active)	-3.55% (active)	24.3%	28.4%	-30.9% (active)	57.8%
CN1CCN(Cn2nc(-c3cc(Cl)cc(Cl)c3Cl)n(/N=C/c3ccc(Cl)cc3)c2=S)CC1	92.5%	104%	67.6%	95%	106%		91.1%	94%	89.1%	118%
O=C(Nc1ccc(-n2cc(-c3ccncc3)c(-c3ccc(O)c(Cl)c3)n2)cc1)c1cc(C(F)(F)F)cc(C(F)(F)F)c1	82%	93.7%	75.2%	81.2%	45%	6.71% (active)	62.8%	54.8%	53.1%	82.6%
CN1CCN(CC(=O)N(C)c2ccc(N=C(c3ccccc3)c3c(O)[nH]c4ccc(C#N)cc34)cc2)CC1	35.5%	43.2%	37.7%	39.7%	21.2%	63.8%	45.3%	19.6%	32.4%	0.511% (active)
C=C1C(=O)O[C@H]2[C@H]1CC/C(COC(=O)c1ccc(C#N)cc1)=C\CC[C@@]1(C)O[C@@H]21	54.4%	-0.563% (active)	68.1%	61.3%	53.7%		-89.6% (active)	40.8%	22.9%	-77.7% (active)
COC1OCC(OS(=O)(=O)c2ccc(C)cc2)C(OC(=O)c2ccccc2)C1OC(=O)c1ccccc1 (stereo unspecified)	68.4%	68.4%	76.6%	42.2%	17.4%	62.2%	19%	48.7%	42.1%	36.4%
c1ccc2c(c1)Oc1cccnc1-n1nccc1-2	97.8%	77.3%	102%	104%	103%	90%	99.7%	99.6%	103%	119%
CCN(CC)c1ccc(C2CC(c3cc(OC)c(OC)c(OC)c3)=NN2)cc1 (stereo unspecified)	32.3%	67.9%	41.5%	34.7%	2.68% (active)	-13.6% (active)	-9.2% (active)	13.7%	23.5%	-25.7% (active)
C=C1C(=O)O[C@H]2[C@H]1CC/C(COC(=O)c1cc(OC)c(OC)c(OC)c1)=C\CC[C@@]1(C)O[C@@H]21	8.29% (active)	-12.1% (active)	52.9%	22%	16.1%	-59.5% (active)	-88.4% (active)	24.7%	-90.9% (active)	-73.4% (active)
O=C(NCCNc1nccc(-c2c(-c3cccc(O)c3)nc3sccn23)n1)Nc1cccc(C(F)(F)F)c1	96.2%	97%	76.8%	83.5%	80.1%	54.5%	-5.9% (active)	39.3%	79.4%	53.2%
